DAT uptake mod = human DAT dopamine uptake with cocaine, either direction; LLC-PK1 hDAT cells, [14C]-dopamine uptake with cocaine IC80; actives deviate in either direction; B-score at 10 µM; 110,000 compounds, 1.3% hits; AID 449768;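 active means Z score or B-score, a plate-position-corrected score, falls beyond the plate's 99.7% confidence bounds, in either direction; inactive means both scores lie inside the 99.7% bounds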
Cav3 T inh = blocks human Cav3.2 T-type calcium channel. O95180. Cav3.2-expressing cells, Fluo-4 calcium fluorescence FDSS; stronger effect = lower value. B-score at 10 µM. 100,000 compounds, 4% hits. AID 449739;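 active means single-dose well whose peak fluorescence ratio is a statistical outlier from its plate by either plate-standardised score or position-corrected B-score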
PostGolgi ctrl = growth of the yeast control strain, post-Golgi counter-screen; efflux-deficient yeast background strain, growth absorbance A615, 16 h; inhibition, % at 10 µM; 98,000 compounds, 5% hits; AID 738
PLAP activator = activates human placental alkaline phosphatase | P05187 | purified PLAP enzyme, luminescent substrate read-out; stronger effect = higher value | activation fold at 20 µM | 96,000 compounds, 1.2% hits | AID 696; in the data active means activation fold above about 2
PostGolgi yeast = growth inhibition of a yeast mutant, post-Golgi transport screen; inhibition, % at 10 µM; AID 739; post-Golgi transport phenotypic cell assay; 98,000 compounds, 0.9% hits;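 further: yeast cells grown in 1536-well plates; yeast grown about 18 h at 30C before absorbance read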
Each line names hits and unclear results; the compound was inactive in the other large screens. A selection: hits, their analogues and other compounds. The true share with any hit is near 9.6%. Unless noted, no stated cut-off is given here; in the data, active means inhibition above about 30%; inactive means the rest.

O=C(c1ccc(Cl)cc1)C1C2C(=O)N(c3ccccc3)C(=O)C2C2CCCN21 (stereo not given)	Cav3 T inh -6.9
COc1ccc(OC)c(NC(=O)Cn2cc(C#N)c3cc(Br)ccc32)c1	none
Cc1cc(NC(=O)CCNS(=O)(=O)c2cc(Br)cnc2N)ccc1Br	Cav3 T inh -5
CCOC(=O)Cc1ccc(NS(=O)(=O)c2ccc(SC)cc2)cc1	Cav3 T inh -6.2
Cc1nc(NCCc2ccccc2F)c(C#N)c(C)c1[N+](=O)[O-]	none
CCOC(=O)c1ccccc1NC(=O)CSc1nnc(COc2ccccc2)n1CC	Cav3 T inh -5.7
O=C(NCCCN1CCCCC1)C1(S(=O)(=O)c2ccc(Cl)cc2)CC1	none (no result: Cav3 T inh)
COc1cccc(S(=O)(=O)Nc2ccc(C(=O)N3CCOCC3)cc2)c1	none
CN(C)CC(C(=O)c1ccccc1)c1ccccc1 (stereo not given)	PostGolgi ctrl 31.4
COCCn1c(C23CC4CC(CC(C4)C2)C3)n[nH]c1=S	PostGolgi ctrl 32
O=C(NC1CC1)C1CCN(Cc2cnn(-c3ccccc3)c2-n2cccc2)CC1	PLAP activator 2
CN=Cc1sc2ccccc2c1O	none
COc1ccc(Cc2nnc3c4cnn(C)c4ncn23)cc1	DAT uptake mod -7.4
COc1cccc(C(=O)O/N=C(\N)c2ccc([N+](=O)[O-])cc2)c1	none
Cn1c(C(C#N)C2=C(Cl)C(=O)N(c3ccccc3)C2=O)nc2ccccc21 (stereo not given)	none
COc1ccc(OCC(=O)Nc2ccccc2OC)cc1	none
O=C(NCc1ccccn1)C1CCN(S(=O)(=O)c2ccccc2)CC1	none
CCCCSCCCNC(=O)Nc1cccc(OC)c1	PostGolgi yeast 36.5
O=C(Nc1nc(-c2ccccc2)cs1)C1COc2ccccc2O1 (stereo not given)	none
CC(C)c1ccc(NC(=O)CN(Cc2ccccc2)S(C)(=O)=O)cc1	DAT uptake mod 3 (no result: PostGolgi ctrl, PLAP activator, PostGolgi yeast)
CC1=C(C(=O)NC2CCCC(C)C2C)C2(CCCCC2)OC1=O (stereo not given)	none
COc1ccc(/C=C/C(=O)Nc2sc3c(c2C(=O)NCc2cccnc2)CCCC3)cc1	PostGolgi ctrl 52.3
O=c1oc2ccccc2c2c1ncn2CCN1CCOCC1	none
COc1cnc(-c2ccccn2)nc1Sc1ccc(Cl)cc1	PostGolgi ctrl 35
CCCCOc1ccc(S(=O)(=O)Nc2cccnc2)cc1	PostGolgi yeast 32
CC1(C)Cc2ccccc2-c2nnc(-c3ccccn3)n21	none
CC1CN(CCCCOc2ccc(C(C)C)cc2)CC(C)O1 (stereo not given)	PostGolgi ctrl 53, PostGolgi yeast 97
Cc1cccc(N2CCN(C(=O)C3CCN(S(=O)(=O)c4cccc5nsnc45)CC3)CC2C)c1 (stereo not given)	Cav3 T inh -3.36
Cc1ccc(-c2cc(C(=O)Nc3nn[nH]n3)c3ccccc3n2)cc1	none
Cc1sc2c(=O)n3c(nc2c1C(=O)NC1CCCCC1)CCCCC3	none
NC(=O)CNC(=O)[C@@H]1CC2(CC(c3ccccc3)=NO2)CN1C(=O)c1ccc(Br)cc1 (stereo not given in full)	none
OC1CCN(c2c3c(nc4cc(-c5cccc(F)c5)nn24)CCCC3)CC1	PostGolgi ctrl 87.5
O=C(c1cc(Cl)ccc1Cl)N1CCN(c2ccccn2)CC1	none
COc1cccc(OCCNc2cc(N3CCCCC3)ccc2[N+](=O)[O-])c1	Cav3 T inh -4.09
COc1ccccc1/C=C/C(=O)N1CCOCC1	PostGolgi ctrl 35
CCC(=O)Nc1ccc(-c2nnc(-c3ccccc3)o2)cc1	PostGolgi ctrl 39.6
CCc1nnc(NC(=O)c2c(C)nn(-c3ccccc3)c2Cl)s1	none
O=Nc1c(O)n(Cc2cccc(Cl)c2)c2ccccc12	Cav3 T inh -4.4
CCOC(=O)CN(C)C(=O)C1CCCN1C(=O)OC(C)(C)C (stereo not given)	none (no result: PostGolgi ctrl, PLAP activator, PostGolgi yeast)
CC1(C)CC2CC(C)(CN2C(=O)COC(=O)c2n[nH]c(=O)c3ccccc23)C1 (stereo not given)	none
COc1ccc(OC)c(-c2cc(C3CCN(c4cc(Cl)nc(N)n4)CC3)[nH]n2)c1	PostGolgi ctrl 33.5 (no result: DAT uptake mod, Cav3 T inh)
COCCCNC(=O)c1ccccc1SC	none
C/C(CC(=O)Nc1ccc(N(C)C)cc1)=N\NC(=O)c1ccccn1	PLAP activator 2 (no result: Cav3 T inh)
Cn1nc(C(=O)N2CCCC2)c2ccccc2c1=O	PostGolgi ctrl 30
O=C(C1CCN(C2CC(=O)N(Cc3ccccc3)C2=O)CC1)N1CCCCCC1 (stereo not given)	PLAP activator 2, PostGolgi yeast 31.7
CCOC(=O)c1cnn2c(C)cc(-c3ccccc3)nc12	none
Cc1ncsc1CCOC(=O)c1cccnc1	none
CCc1cc2c(CN3CCN(C)CC3)cc(=O)oc2cc1O	DAT uptake mod -9.5
O=C(O)CNC(=O)c1ccc(S(=O)(=O)N2CCOCC2)cc1	none
COc1ccc(NC(=O)c2nc[nH]c2C(=O)Nc2ccccc2C)cc1	none
Cc1nc2c(-c3ccccc3)c(C)nn2c(C)c1CCC(=O)NCc1ccco1	none
Cc1ccc(C)c(NC(=O)CCn2nc(C)cc2C)c1	none (no result: Cav3 T inh)
CCCN(CCC)C(=O)Cc1coc2ccc3ccccc3c12	Cav3 T inh -6.34, PostGolgi ctrl 41.9
Nc1nc(-c2cccnc2)nc(N2CCCCC2)n1	none
O=C(Nc1ccc(N2CCN(C(=O)c3ccc(Cl)cc3)CC2)cc1)c1ccc(Br)o1	PostGolgi ctrl 54
COCCNC(=O)C(C)OC(=O)c1cc2occc2n1C (stereo not given)	none
Cn1c(C(=O)N2CCN(c3nc4ccccc4s3)CC2)cc2sccc21	PostGolgi ctrl 45
CC(=O)c1c(C(C)=O)c(C)n(-c2nc(-c3ccc(C)c(C)c3)c(C)s2)c1C	PostGolgi ctrl 47.6
CCCN1C2CCCC1CC(NC(=O)Nc1cccc(C(C)=O)c1)C2 (stereo not given)	none
CCCc1nnc(NC(=O)c2c(O)c3cccc4c3n(c2=O)CCC4)s1	none (no result: PostGolgi ctrl, PostGolgi yeast)
Cc1cccc(C)c1NC(=O)c1ccc(-c2ccc(Cl)cc2Cl)o1	Cav3 T inh -4.82, PostGolgi ctrl 45.8
CC1(C)CC[C@@]23CC[C@]4(C)[C@@](OC2=O)(C3C1)[C@H]1O[C@H]1C1[C@@]2(C)CC[C@H](O)C(C)(C)C2CC[C@]14C (stereo not given in full)	none (no result: PostGolgi ctrl, PLAP activator, PostGolgi yeast)
O=C(NCc1ccc(Cl)c(Cl)c1)c1ccco1	none (no result: PLAP activator)
O=C(NNC(=O)c1ccccc1-n1cccc1)c1ccc(Cl)cc1Cl	none
CCCc1c(-c2ccc(O)cc2)nn(-c2ccc(O)cc2)c1-c1ccc(O)cc1	none (no result: PostGolgi ctrl, PLAP activator, PostGolgi yeast)
CCn1c(SCC(=O)Nc2ccc3c(c2)c2ccccc2n3CC)nnc1-c1cnccn1	DAT uptake mod 2.5 (no result: Cav3 T inh)
CC(C)c1ccc(NC(=O)C(c2ccccc2)N2CCC3(CC2)OCCO3)cc1 (stereo not given)	Cav3 T inh -7.4
O=C(COc1ccc(Br)cc1)N1CCC(c2ccccc2)C1 (stereo not given)	Cav3 T inh -4.13
